SMILES strings stand for the structures. Results filed as inconclusive are left out. Calls of active or inactive are those of the source. How the source made its calls, unless noted: active means hit-call score of the fitted dose curve at least 0.9, where 1 is the maximum; inconclusive means response in the unintended direction; inactive means score below 0.9.

We go through 10 compounds from PubChem BioAssay (EPA / NIEHS).

A short description of test [1]: ATG_GLI_CIS: Attagene CIS-FACTORIAL HepG2 Assay for human Zinc Finger Protein GLI1 (AID 2282945; active means hit-call score of the fitted dose curve at least 0.9, where 1 is the maximum; inactive means score below 0.9). Conditions: HepG2, Attagene cis-factorial reporter mRNA, GLI element; actives raise or lower the signal. The essentials:
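Bidirectional curve fits relative to DMSO, using reporter mRNA levels from RT-PCR plus capillary electrophoresis. Cells were HepG2 transiently carrying cis-regulated reporter constructs, harvested 24 h after dosing.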

The nature of test [2]: ATG_GRE_CIS: Attagene CIS-FACTORIAL HepG2 Assay for human Glucocorticoid Response Elements (GRE) (AID 2282947; active means hit-call score of the fitted dose curve at least 0.9, where 1 is the maximum; inactive means score below 0.9). As to conditions: HepG2 GRE cis-reporter, Attagene multiplex mRNA; actives raise or lower the signal. The essentials: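 Multiplexed cis-reporter mRNA induction, HepG2, 24 h post-dose. RT-PCR, FAM-labelled, HpaI-digested amplicons by CE. Bidirectional fit vs DMSO.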

The target in test [3] is Hepatocyte nuclear factor 6 (Homo sapiens) (UniProt Q9UBC0). Kind of test: ATG_HNF6_CIS: Attagene CIS-FACTORIAL HepG2 Assay for human Hepatocyte Nuclear Factor 6 (HNF6) (AID 2282952; active means hit-call score of the fitted dose curve at least 0.9, where 1 is the maximum; inactive means score below 0.9). As to conditions: HepG2 Attagene cis-factorial HNF6 reporter transcription; actives raise or lower the signal. In short, it runs like this:
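Endogenous transcription factor activity in human HepG2 liver cells was captured through cis-regulated reporter constructs. After 24 h treatment, reporter mRNA was measured by RT-PCR with capillary electrophoresis, and activity was fitted in both directions relative to DMSO.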

The target in test [4] is Heat shock factor protein 1 (Homo sapiens) (UniProt Q00613). Kind of test: ATG_HSE_CIS: Attagene CIS-FACTORIAL HepG2 Assay for human Heat Shock Transcription Factor 1 (HSE) (AID 2282953; active means hit-call score of the fitted dose curve at least 0.9, where 1 is the maximum; inactive means score below 0.9). Conditions: HepG2 HSE cis-reporter, Attagene RNA transcription; actives raise or lower the signal. The essentials: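 After a 24 h incubation with test chemical, transfected HepG2 cells were harvested for RNA; reporter transcripts were measured by RT-PCR and capillary electrophoresis. Values reflect gain or loss of signal relative to DMSO.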

Test [5] in a line: ATG_PBREM_CIS: Attagene CIS-FACTORIAL HepG2 Assay for human Phenobarbital-responsive Enhancer Module (PBREM) (AID 2282955; active means hit-call score of the fitted dose curve at least 0.9, where 1 is the maximum; inactive means score below 0.9). As to conditions: HepG2 PBREM cis-reporter, Attagene multiplexed transcription; actives raise or lower the signal. In short, it runs like this: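 Measures endogenous factor action on a phenobarbital-responsive enhancer module. HepG2 transiently carrying cis reporters, 24 h treatment, mRNA read-out by RT-PCR plus capillary electrophoresis.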

Test [6] can be described thus: ATG_SREBP_CIS: Attagene CIS-FACTORIAL HepG2 Assay for human Sterol Regulatory Element Binding (SREBP) (AID 2282962; active means hit-call score of the fitted dose curve at least 0.9, where 1 is the maximum; inactive means score below 0.9). As to conditions: HepG2 Attagene cis-factorial SREBP reporter, mRNA; actives raise or lower the signal. The essentials: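 Endogenous factor activity is measured in HepG2 through multiplexed reporter units under cis-element control. Following a 24 h incubation, reporter transcripts are reverse-transcribed, PCR-amplified and sized by capillary electrophoresis; activity is fitted in both directions relative to DMSO.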

The target of test [7] is Signal transducer and activator of transcription 3 (Homo sapiens) (UniProt P40763). Kind of test: ATG_STAT3_CIS: Attagene CIS-FACTORIAL HepG2 Assay for human Signal Transducer and Activator of Transcription 3 (STAT3) (AID 2282963; active means hit-call score of the fitted dose curve at least 0.9, where 1 is the maximum; inactive means score below 0.9). As to conditions: HepG2, Attagene cis-factorial STAT3 reporter transcription; actives raise or lower the signal. In short, it runs like this:
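Cis-factorial format: endogenous transcription factors in HepG2 drive transfected reporter units. After 24 h treatment, reporter RNA was reverse-transcribed, amplified, FAM-labelled and HpaI-digested before CE analysis; activity scored in both directions against DMSO.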

Test [8] is described as follows: ATG_NF_kB_CIS: Attagene CIS-FACTORIAL HepG2 Assay for human Nuclear Factor Kappa B (NF-kB) (AID 2282991; active means hit-call score of the fitted dose curve at least 0.9, where 1 is the maximum; inactive means score below 0.9). Conditions: HepG2 Attagene cis-factorial NF-kB reporter mRNA; actives raise or lower the signal. The essentials: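 Fluorescence of labelled RT-PCR products separated by capillary electrophoresis gives reporter mRNA levels from transfected HepG2 cells exposed 24 h; values are fitted in both directions relative to DMSO.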

The nature of test [9]: ATG_NRF2_ARE_CIS: Attagene CIS-FACTORIAL HepG2 Assay for human Nuclear Factor Erythroid 2 Related Factor 2 (NFR2) response to Antioxidant Response Elements (ARE) (AID 2282992; active means hit-call score of the fitted dose curve at least 0.9, where 1 is the maximum; inactive means score below 0.9). Conditions: HepG2 Attagene ARE/NRF2 reporter, transcription factor activity; actives raise or lower the signal. The essentials: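 Endogenous transcription factor activity in human liver HepG2 cells is tracked via a cis-element-driven reporter within a multiplexed set. mRNA induction is read by RT-PCR and capillary electrophoresis after 24 h, with DMSO as baseline.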

Test [10] can be described thus: ATG_Oct_MLP_CIS: Attagene CIS-FACTORIAL HepG2 Assay for human Octamer-Binding Transcription Factor (Oct) (AID 2282993; active means hit-call score of the fitted dose curve at least 0.9, where 1 is the maximum; inactive means score below 0.9). Conditions: HepG2 Attagene cis-factorial Oct reporter, mRNA; actives raise or lower the signal. In short, it runs like this: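 Cells of the HepG2 line express promoter-controlled reporter sequences whose mRNA levels, after 24 h treatment, are measured by RT-PCR and capillary electrophoresis. Increases and decreases are scored relative to DMSO.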

Test [11] addresses human Retinoid X Receptor beta (RXRb), RXRB (gene 6257) (UniProt P28702). Kind of test: ATG_RXRb_TRANS: Attagene TRANS-FACTORIAL HepG2 Assay for human Retinoid X Receptor beta (RXRb) (AID 2283013). The essentials:
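Read-out: reporter mRNA induction via RT-PCR plus capillary electrophoresis fluorescence, analysed as signal increase relative to DMSO. Cells were human HepG2, transiently transfected with GAL4-UAS reporter constructs and chimeric receptor-Gal4 fusions, dosed for 24 h.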

A short description of test [12]: TOX21_p53_BLA_p2_viability: Viability Assessment in the Tox21 HCT-116 p53 Agonism Beta-lactamase Assay, Phase 2 (AID 2283591).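 Further: compound exposure lasted 16 h at 37 °C; actives lower the ATP signal meaning cytotoxicity.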 The essentials:
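Cytotoxicity readout: CellTiter-Glo ATP luminescence, 30 min at room temperature, after the beta-lactamase read. Cells were HCT116 exposed 16 h at 37C to compounds pin-transferred at 217-fold dilution from DMSO stocks.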

Test [13] addresses Cellular tumor antigen p53 (Homo sapiens) (UniProt P04637). Kind of test: TOX21_p53_BLA_p3_ratio: Tox21 HCT-116 p53 Agonism Beta-lactamase Assay, Ratio, Phase 3 (AID 2283596). The essentials:
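Cells were seeded at 4000/well, rested 5 h at 37C, then dosed with DMSO compound solutions (217-fold dilution) for 16 h. CCF4-AM substrate was loaded for 2 h at room temperature, and the 460/530 nm emission ratio was fitted for gain of signal versus DMSO.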

For test [14] the target is unchanged. Kind of test: TOX21_p53_BLA_p5_ratio: Tox21 HCT-116 p53 Agonism Beta-lactamase Assay, Ratio, Phase 5 (AID 2283599). The essentials:
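Beta-lactamase reporter ratio (blue 460 nm over green 530 nm, 405 nm excitation) after 2 h CCF4-AM loading, in HCT-116 cells exposed 16 h at 37 C to compounds pinned at 217-fold dilution. Increases relative to DMSO baseline scored.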

Test [15] is described as follows: TOX21_p53_BLA_p5_viability: Viability Assessment in the Tox21 HCT-116 p53 Agonism Beta-lactamase Assay, Phase 5 (AID 2283600). In short, it runs like this:
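Viability is taken from cellular ATP content, measured by luciferase luminescence in the same wells after the beta-lactamase ratio read. Cells are seeded at 4000 per well and exposed to DMSO-dissolved compounds, diluted 217-fold, for 16 h.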

Test [16] addresses Cellular tumor antigen p53 (Homo sapiens) (UniProt P04637). Kind of test: TOX21_p53_BLA_p4_ratio: Tox21 HCT-116 p53 Agonism Beta-lactamase Assay, Ratio, Phase 4 (AID 2283601). The essentials: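 Signal is the blue/green (460nm/530nm) ratio of cleaved versus uncleaved CCF4-AM substrate, read after 2 h substrate loading. Cells were HCT116 carrying the p53-responsive beta-lactamase reporter, dosed 16 h at 37C, 5% CO2; CellTiter-Glo measured in parallel.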

Test [17] deals with Hepatocyte nuclear factor 4-alpha (Homo sapiens) (UniProt P41235). Kind of test: ATG_HNF4a_TRANS: Attagene TRANS-FACTORIAL HepG2 Assay for human Hepatocyte Nuclear Factor 4 alpha (HNF4a) (AID 2282982). As to conditions: HepG2 HNF4a transactivation reporter, mRNA readout. The essentials:
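Multiplexed reporter assay: transfected HepG2, 24 h exposure, total RNA → oligo(dT) RT → PCR → 6-FAM extension → HpaI digest → CE fluorescence. DMSO = negative control.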

The nature of test [18]: ATG_M_06_TRANS: Attagene TRANS-FACTORIAL HepG2 Assay for M06 Transcription Factor (Internal Marker) (AID 2282983). Conditions: HepG2 Attagene TRANS M06 internal marker reporter. The essentials:
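Human liver HepG2 cells bearing transiently transfected chimeric NR-GAL4 reporter units were treated with chemicals for 24 h. Total RNA was reverse-transcribed, reporter sequences amplified and labelled, then quantified by capillary electrophoresis. Activity was fitted upward relative to DMSO.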

Test [19] deals with human Peroxisome Proliferator-activated Receptor alpha (PPARa), PPARA (gene 5465) (UniProt Q07869). Kind of test: ATG_PPARa_TRANS: Attagene TRANS-FACTORIAL HepG2 Assay for human Peroxisome Proliferator-activated Receptor alpha (PPARa) (AID 2283001). In short, it runs like this: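 Transfected HepG2 cells treated with test chemical for 24 h. RNA isolated, reverse-transcribed with oligo(dT), PCR-amplified, FAM-labelled and HpaI-digested. Fragments sized by capillary electrophoresis; gain-of-signal fit relative to DMSO.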

Test [20] is described as follows: TOX21_p53_BLA_p3_viability: Viability Assessment in the Tox21 HCT-116 p53 Agonism Beta-lactamase Assay, Phase 3 (AID 2283593).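 Further: cells exposed to compound for 16 h before reading.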 The essentials: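 Cellular ATP was quantified by CellTiter-Glo luminescence, read after 30 min at room temperature. Beforehand, HCT116 cells (4000/well) received compound 5 h post-seeding, 217-fold diluted from DMSO, then incubated 16 h at 37C.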

Hepatocyte nuclear factor 4-alpha (Homo sapiens), sequence (P41235 whole entry, looked up): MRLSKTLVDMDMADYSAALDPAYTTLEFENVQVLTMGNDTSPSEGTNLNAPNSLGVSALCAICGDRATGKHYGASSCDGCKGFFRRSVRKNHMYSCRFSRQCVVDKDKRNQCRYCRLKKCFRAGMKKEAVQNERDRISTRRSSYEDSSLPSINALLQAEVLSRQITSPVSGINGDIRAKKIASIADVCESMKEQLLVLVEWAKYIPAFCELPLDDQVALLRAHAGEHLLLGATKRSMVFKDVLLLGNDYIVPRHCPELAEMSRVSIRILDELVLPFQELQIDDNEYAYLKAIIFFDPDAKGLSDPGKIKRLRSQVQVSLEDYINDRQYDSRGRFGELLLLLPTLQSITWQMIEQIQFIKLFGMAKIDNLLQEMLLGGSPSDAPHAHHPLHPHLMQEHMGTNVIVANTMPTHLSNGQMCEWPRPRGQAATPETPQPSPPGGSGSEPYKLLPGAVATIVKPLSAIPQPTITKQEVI
human Peroxisome Proliferator-activated Receptor alpha (PPARa), PPARA (gene 5465), sequence (Q07869 whole entry, looked up, the tested form may be a part): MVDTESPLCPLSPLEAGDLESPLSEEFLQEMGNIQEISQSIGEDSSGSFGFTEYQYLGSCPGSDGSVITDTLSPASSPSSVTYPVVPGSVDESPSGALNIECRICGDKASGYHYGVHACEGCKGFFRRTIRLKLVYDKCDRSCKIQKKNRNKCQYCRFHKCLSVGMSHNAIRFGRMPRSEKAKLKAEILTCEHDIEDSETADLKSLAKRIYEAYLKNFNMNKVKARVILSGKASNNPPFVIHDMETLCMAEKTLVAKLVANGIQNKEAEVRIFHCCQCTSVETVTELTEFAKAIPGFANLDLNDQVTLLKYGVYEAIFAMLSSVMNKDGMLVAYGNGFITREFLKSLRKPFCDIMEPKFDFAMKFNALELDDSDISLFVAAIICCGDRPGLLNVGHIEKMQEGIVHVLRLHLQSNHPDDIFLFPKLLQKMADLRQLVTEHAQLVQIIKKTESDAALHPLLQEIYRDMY
Cellular tumor antigen p53 (Homo sapiens), sequence (P04637 whole entry, looked up): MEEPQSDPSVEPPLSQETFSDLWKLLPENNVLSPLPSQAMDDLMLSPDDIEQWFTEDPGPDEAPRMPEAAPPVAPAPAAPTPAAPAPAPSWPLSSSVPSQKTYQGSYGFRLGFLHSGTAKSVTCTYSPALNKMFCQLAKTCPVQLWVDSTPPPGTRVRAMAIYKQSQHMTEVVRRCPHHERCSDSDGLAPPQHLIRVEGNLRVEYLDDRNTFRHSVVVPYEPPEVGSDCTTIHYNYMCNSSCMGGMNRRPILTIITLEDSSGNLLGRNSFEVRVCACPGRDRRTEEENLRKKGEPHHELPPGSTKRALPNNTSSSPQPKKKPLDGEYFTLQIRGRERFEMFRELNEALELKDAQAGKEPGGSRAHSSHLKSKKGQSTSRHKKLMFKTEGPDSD
human Retinoid X Receptor beta (RXRb), RXRB (gene 6257), sequence (P28702 whole entry, looked up, the tested form may be a part): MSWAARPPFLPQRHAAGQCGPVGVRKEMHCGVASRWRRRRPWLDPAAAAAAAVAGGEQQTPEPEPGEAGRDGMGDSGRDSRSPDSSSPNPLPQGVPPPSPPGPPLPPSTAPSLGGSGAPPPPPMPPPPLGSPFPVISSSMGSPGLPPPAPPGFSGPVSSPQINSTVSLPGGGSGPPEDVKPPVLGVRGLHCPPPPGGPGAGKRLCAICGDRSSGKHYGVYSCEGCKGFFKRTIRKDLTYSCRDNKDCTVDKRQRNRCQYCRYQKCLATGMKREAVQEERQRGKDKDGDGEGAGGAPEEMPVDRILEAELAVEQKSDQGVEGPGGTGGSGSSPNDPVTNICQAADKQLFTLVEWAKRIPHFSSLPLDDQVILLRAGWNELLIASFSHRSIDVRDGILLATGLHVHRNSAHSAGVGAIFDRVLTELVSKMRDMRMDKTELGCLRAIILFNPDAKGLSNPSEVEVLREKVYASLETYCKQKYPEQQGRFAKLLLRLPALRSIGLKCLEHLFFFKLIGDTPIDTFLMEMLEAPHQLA
Signal transducer and activator of transcription 3 (Homo sapiens), sequence (P40763 whole entry, looked up): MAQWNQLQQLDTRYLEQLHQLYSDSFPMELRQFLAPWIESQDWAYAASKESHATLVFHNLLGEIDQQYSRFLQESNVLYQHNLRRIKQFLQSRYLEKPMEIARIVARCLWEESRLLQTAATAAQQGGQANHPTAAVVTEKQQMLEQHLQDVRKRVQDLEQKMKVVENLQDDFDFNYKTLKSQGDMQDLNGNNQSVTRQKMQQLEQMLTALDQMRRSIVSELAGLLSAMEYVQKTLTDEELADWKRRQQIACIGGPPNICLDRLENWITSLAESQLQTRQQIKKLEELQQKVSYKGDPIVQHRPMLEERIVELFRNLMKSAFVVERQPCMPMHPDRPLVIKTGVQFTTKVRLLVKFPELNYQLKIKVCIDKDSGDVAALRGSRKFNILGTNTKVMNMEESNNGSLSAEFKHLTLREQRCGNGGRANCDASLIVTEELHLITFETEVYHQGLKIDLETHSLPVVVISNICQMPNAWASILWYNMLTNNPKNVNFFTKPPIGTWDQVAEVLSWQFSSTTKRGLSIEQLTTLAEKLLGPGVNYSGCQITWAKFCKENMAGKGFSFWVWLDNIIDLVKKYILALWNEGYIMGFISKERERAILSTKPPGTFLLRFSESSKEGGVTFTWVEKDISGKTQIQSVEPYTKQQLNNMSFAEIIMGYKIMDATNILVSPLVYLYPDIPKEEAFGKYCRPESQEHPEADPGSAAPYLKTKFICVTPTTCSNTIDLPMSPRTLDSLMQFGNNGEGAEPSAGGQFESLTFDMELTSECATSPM
Heat shock factor protein 1 (Homo sapiens), sequence (Q00613 whole entry, looked up): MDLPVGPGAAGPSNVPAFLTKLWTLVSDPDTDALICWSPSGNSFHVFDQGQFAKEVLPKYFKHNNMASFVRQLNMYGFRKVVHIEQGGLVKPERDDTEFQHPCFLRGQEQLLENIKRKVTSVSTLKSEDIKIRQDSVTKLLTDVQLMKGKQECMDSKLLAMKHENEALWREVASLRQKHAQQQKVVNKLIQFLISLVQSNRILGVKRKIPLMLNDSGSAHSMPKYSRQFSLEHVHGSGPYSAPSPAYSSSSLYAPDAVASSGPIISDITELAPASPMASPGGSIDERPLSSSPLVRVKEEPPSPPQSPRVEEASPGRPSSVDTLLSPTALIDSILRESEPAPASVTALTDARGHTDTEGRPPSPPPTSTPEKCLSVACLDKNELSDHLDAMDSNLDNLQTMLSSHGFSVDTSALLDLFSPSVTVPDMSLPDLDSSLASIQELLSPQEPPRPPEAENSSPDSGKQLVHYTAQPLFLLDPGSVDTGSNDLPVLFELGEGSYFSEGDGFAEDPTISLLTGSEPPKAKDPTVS
Hepatocyte nuclear factor 6 (Homo sapiens), sequence (Q9UBC0 whole entry, looked up): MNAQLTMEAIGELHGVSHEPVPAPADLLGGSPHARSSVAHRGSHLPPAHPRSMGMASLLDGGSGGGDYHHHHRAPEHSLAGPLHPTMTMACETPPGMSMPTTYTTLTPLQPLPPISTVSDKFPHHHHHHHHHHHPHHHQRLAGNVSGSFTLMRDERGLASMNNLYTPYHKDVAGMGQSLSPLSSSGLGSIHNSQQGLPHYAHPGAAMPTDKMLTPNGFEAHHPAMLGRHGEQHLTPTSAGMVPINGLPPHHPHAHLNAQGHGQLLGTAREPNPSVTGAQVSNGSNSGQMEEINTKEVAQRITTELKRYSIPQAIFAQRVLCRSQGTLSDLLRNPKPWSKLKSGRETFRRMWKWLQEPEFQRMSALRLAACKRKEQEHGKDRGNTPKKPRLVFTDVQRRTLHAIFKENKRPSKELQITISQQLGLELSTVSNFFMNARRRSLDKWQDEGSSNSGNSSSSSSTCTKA

What is called AC50 is the midpoint of the concentration-response curve, whichever way the signal moves. In the case of `CC(C)CC(=O)CC(C)CC(C)C` (centres undefined), the outcome in [1], in test [2], in test [3], in test [4], in [5] and in [6] was inactive. Also, the compound was called inactive in test [7], in [8], in [10], in test [11], in test [12] and in [13]. Moreover, the outcome in test [14], in test [15] and in [16] was inactive. For the same compound, in [9], the AC50 is 116000 nM (active).
In the case of `NC(=O)c1ccc([N+](=O)[O-])cc1Cl`, the compound was called inactive in test [2], in [4], in [5], in test [7], in [17] and in test [18]. The compound was classed as inactive in [8], in [9], in test [11], in [12], in test [13] and in [14]. Further, the compound was classed as inactive in [15] and in test [16].
For the compound `CCCCCCC1CCC(=O)O1` (centres undefined), the outcome in test [1], in [3], in test [5], in test [6], in test [7] and in test [17] was inactive. Moreover, the outcome in test [10], in test [19], in test [11], in [12], in test [13] and in test [14] was inactive.
In the case of `Sc1nc2ccccc2s1`, the compound was called inactive in test [1], in [2], in test [4], in test [5], in test [6] and in test [18]. Moreover, the outcome in [19], in [11], in test [13], in test [14] and in [16] was inactive. Further, the AC50 in test [12] was 0.211 nM (active); in test [20], 0.124 nM (active); in [15], 0.128 nM (active).
With `CNC[C@H](O)[C@@H](O)[C@H](O)[C@H](O)CO`, the compound was classed as inactive in [1], in [3], in [4], in test [5], in test [6] and in [18]. The call in test [8], in test [10], in [19], in [12], in test [20] and in test [13] was inactive. In addition, the result in test [14], in [15] and in test [16] was inactive.
Take `OCCOCCOCCOCCOCCO`: the result in test [1], in test [3], in [4], in test [6], in test [18] and in [9] was inactive. Further, the compound was classed as inactive in test [10], in test [19], in test [12], in test [20], in [13] and in test [14]. In addition, the result in test [15] and in [16] was inactive.
Regarding `O=C(O)/C=C\C(=O)O`, the call in test [2], in test [5], in [6], in test [7], in test [17] and in test [18] was inactive. Besides, the compound was classed as inactive in test [8], in test [9] and in test [10].
Consider `CCCC[N+]1(C)CCCC1`, for which the call in [4], in test [7], in test [18] and in test [19] was inactive.
For `CCCCNC(N)=O`, the compound was called inactive in test [1], in test [2], in [3], in test [5], in test [7] and in test [18]. For the same compound, the compound was classed as inactive in test [8], in [9], in test [10], in [19], in [11] and in test [12]. The result in test [20], in [13], in test [14], in [15] and in [16] was inactive.
With `O=C(O)c1ccccc1C(=O)O`, the call in test [2], in test [4], in test [5], in test [6], in [17] and in test [18] was inactive. Moreover, the compound was called inactive in [8], in test [11], in test [12], in test [20], in [13] and in test [14]. Moreover, the compound was classed as inactive in [15] and in test [16].
